Source: PubChem BioAssay
An excerpt weighted towards active compounds, which were near 0.81% of everything screened.
Bcl-xL primary – inhibitors of human Bcl-xL, primary screen, biochemical, fluorescence polarization, HTS; GST-Bcl-xL / FITC-Bim BH3 peptide fluorescence polarization; inhibition, % at 10.9 µM; Bcl-2-like protein 1 (Homo sapiens), Q07817; 320,000 tested, 0.7% active;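 active = inhibition above the mean of all tested compounds plus 3 SD, cutoff set per campaign, cut at about 30% in these data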;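 note: 0% = DMSO wells and 100% = unlabeled Bim-BH3 peptide competitor; inhibitors lower millipolarization by displacing the labeled peptide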
Target sequence (Q07817 whole entry, looked up): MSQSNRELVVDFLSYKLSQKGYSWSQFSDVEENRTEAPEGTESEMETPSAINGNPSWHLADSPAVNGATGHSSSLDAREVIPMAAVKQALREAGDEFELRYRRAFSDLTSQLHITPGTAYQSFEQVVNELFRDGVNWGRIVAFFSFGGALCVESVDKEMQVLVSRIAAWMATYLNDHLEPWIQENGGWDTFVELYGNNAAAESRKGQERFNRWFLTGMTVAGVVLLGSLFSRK
Bcl-2 Bim block – inhibitors of Bim-Bcl-2 binding, primary screen, biochemical, multiplexed, human Bcl-2 family; Apoptosis regulator Bcl-2 (Homo sapiens), P10415; Bead-based flow cytometry, Bim peptide-Bcl-2 binding; inhibition, % at 10 µM; 190,000 tested, 0.06% active; in the data active = inhibition above about 40%;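 note: 0% = no compound wells with probe peptide and 100% = reference peptide inhibitor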
Bcl-B Bim block – inhibitors of Bim-Bcl-B binding, primary screen, biochemical, multiplexed, human Bcl-2 family | Bcl-2-like protein 10 (Homo sapiens), Q9HD36 | AID 951, 2007 | inhibition, % at 10 µM | 190,000 tested, 0.073% active | bead-based flow cytometry, Bim peptide-Bcl-B binding;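 note: 0% = tracer peptide without compound and 100% = reference inhibitor peptide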
Bcl-XL Bim block – inhibitors of Bim-Bcl-XL binding, primary screen, biochemical, multiplexed, bead flow cytometry, human Bcl-XL; Bim peptide-Bcl-XL binding, fluorescence; Bcl-2-like protein 1 (Homo sapiens), Q07817; inhibition, % at 10 µM; 190,000 tested, 0.04% active
Bim-Bcl-W – inhibitors of Bim binding to Bcl-W, primary screen, biochemical, multiplexed, bead-based flow cytometry | inhibition, % at 10 µM | Bim peptide-Bcl-W binding | 190,000 tested, 0.02% active;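 note: 0% = bound tracer without compound and 100% = peptide blocker; higher means less fluorescent Bim peptide bound to Bcl-W beads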
Target sequence (Q92843 whole entry, looked up): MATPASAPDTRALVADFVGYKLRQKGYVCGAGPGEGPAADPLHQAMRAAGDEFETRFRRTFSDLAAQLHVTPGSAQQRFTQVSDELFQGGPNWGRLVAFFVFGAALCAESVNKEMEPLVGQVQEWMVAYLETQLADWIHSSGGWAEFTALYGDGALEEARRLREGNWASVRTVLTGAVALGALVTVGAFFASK
Bfl-1 Bim block – inhibitors of Bim binding to Bfl-1, primary screen, biochemical, multiplexed, bead-based flow cytometry; Bcl-2-related protein A1 (Homo sapiens), Q16548; Bim-Bfl-1 binding inhibition; inhibition, % at 10 µM; 190,000 tested, 0.12% active;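 note: 0% = wells without compound plus tracer and 100% = blocker peptide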
An asterisk follows results filed as active. Cut-off read from the data, not from the text of the source, unless noted: active = inhibition above about 40%.

How did CCCn1cnnc1CNC(=O)C1CCC(=O)N(CCCc2ccccc2)C1 (configuration not stated) do in these assays?
Bcl-xL primary: -1.9

What do the screens show for `COc1ccc(CCNC(=O)c2cc(-c3ccncc3)nc3c(Cl)cccc23)cc1OC`?
Bcl-xL primary: 0.6; Bcl-2 Bim block: 0.0; Bcl-B Bim block: 0.0; Bcl-XL Bim block: -1.0; Bim-Bcl-W: 1.0; Bfl-1 Bim block: -3.0

How did O=C(COC(=O)c1ccccc1C(=O)N1CCN(c2ccccc2)CC1)Nc1ccccc1 do in these assays?
Bcl-xL primary: 19.1; Bcl-2 Bim block: -4.0; Bcl-B Bim block: -3.0; Bcl-XL Bim block: -1.0; Bim-Bcl-W: -2.0; Bfl-1 Bim block: -2.0

Results for Cc1ccc(N2C(=O)[C@@H]3[C@H](C2=O)C2c4ccccc4C=CN2[C@@H]3C(=O)c2ccco2)c(C)c1 (some centres not stated) ?
Bcl-xL primary: 72.8*

How did CCOC(=O)C1=C(CSc2nc3c(cc2C#N)CN(C)CC3)OC(N)=C(C#N)C1c1ccc(F)cc1 (configuration not stated) do in these assays?
Bcl-xL primary: 39.3*; Bcl-2 Bim block: 2.0; Bcl-B Bim block: -3.0; Bcl-XL Bim block: 0.0; Bim-Bcl-W: 1.0; Bfl-1 Bim block: 3.0

What do the screens show for `COc1ccc2[nH]c(C)c(CCN(Cc3cccs3)C(=S)Nc3cccc(F)c3)c2c1`?
Bcl-xL primary: 59.4*; Bcl-2 Bim block: -9.0; Bcl-B Bim block: -5.0; Bcl-XL Bim block: -1.0; Bim-Bcl-W: 1.0; Bfl-1 Bim block: -5.0

What do the screens show for `CCN(CC)C(=O)Oc1ccc2c(c1)O/C(=C\c1ccco1)C2=O`?
Bcl-xL primary: 1.8

What do the screens show for `C=CCOc1ccc(C2C(C(=O)c3cccs3)=C(O)C(=O)N2c2nnc(C)s2)cc1` (configuration not stated)?
Bcl-xL primary: 100.2*

What do the screens show for `N#CCCN(C(=O)COC(=O)c1cc(S(=O)(=O)N2CCOCC2)ccc1Cl)c1ccc(F)cc1`?
Bcl-xL primary: -3.3

How did CCN1CCCC1CNc1ccc(S(C)(=O)=O)cc1[N+](=O)[O-] (configuration not stated) do in these assays?
Bcl-xL primary: 5.0

Results for O=c1oc2cc(O)ccc2cc1-c1nc2c(s1)CCc1ccccc1-2 ?
Bcl-xL primary: 36.6*; Bcl-2 Bim block: inconclusive

Results for O=C1COc2ccc(C(=O)COC(=O)CCc3ccc(S(=O)(=O)N4CCOCC4)cc3)cc2N1 ?
Bcl-xL primary: 3.6; Bcl-2 Bim block: -1.0; Bcl-B Bim block: -3.0; Bcl-XL Bim block: -3.0; Bim-Bcl-W: 8.0; Bfl-1 Bim block: -5.0

How did COc1ccc(NC(=O)c2c(Nc3ccccc3)sc(C(=O)c3ccc(F)cc3)c2N)cc1 do in these assays?
Bcl-xL primary: 1.1; Bcl-2 Bim block: -6.0; Bcl-B Bim block: -10.0; Bcl-XL Bim block: -1.0; Bim-Bcl-W: 2.0; Bfl-1 Bim block: -16.0

What do the screens show for `CC1c2cccn2CCN1S(=O)(=O)c1ccc(F)cc1` (configuration not stated)?
Bcl-xL primary: 7.9

Results for Cc1c(C(=O)c2ccc(Cl)cc2[N+](=O)[O-])c2ccccn2c1CCC#N ?
Bcl-xL primary: 2.8; Bcl-2 Bim block: -2.0; Bcl-B Bim block: -7.0; Bcl-XL Bim block: -4.0; Bim-Bcl-W: -2.0; Bfl-1 Bim block: -3.0

What do the screens show for `Cc1ccc(C(C)C)c(OCC(=O)N/N=C/c2cccn2C)c1`?
Bcl-xL primary: -2.5

How did Cc1cc2ccccc2n1CCNC(=O)COc1ccccc1 do in these assays?
Bcl-xL primary: 41.0*; Bcl-2 Bim block: -7.0; Bcl-B Bim block: -4.0; Bcl-XL Bim block: -1.0; Bim-Bcl-W: 0.0; Bfl-1 Bim block: -8.0

Results for COc1cccc(=O)c2c(C)n(-c3ccc(C(=O)O)cc3)c(C)c12 ?
Bcl-xL primary: 67.7*; Bcl-2 Bim block: -3.0; Bcl-B Bim block: -2.0; Bcl-XL Bim block: 0.0; Bim-Bcl-W: 0.0; Bfl-1 Bim block: -3.0

Results for Cc1nn(C(C)C)c(C)c1CN1CCC(C(=O)Nc2cccc(-c3cccc(F)c3)c2)CC1 ?
Bcl-xL primary: 2.7

How did O=C(N/N=C/c1ccc(Cl)cc1)C1CC12CCC2 (configuration not stated) do in these assays?
Bcl-xL primary: 4.1; Bcl-2 Bim block: -6.0; Bcl-B Bim block: -3.0; Bcl-XL Bim block: 0.0; Bim-Bcl-W: -3.0; Bfl-1 Bim block: -6.0

How did Cc1ccc(N2C(=O)[C@@H]3[C@H](C2=O)C2c4ccccc4C=CN2[C@@H]3C(=O)c2ccco2)cc1 (some centres not stated) do in these assays?
Bcl-2 Bim block: -11.0; Bcl-B Bim block: -9.0; Bcl-XL Bim block: -12.0; Bim-Bcl-W: -2.0; Bfl-1 Bim block: -13.0

What do the screens show for `CC(C)(C)C1=CC(=Nc2ccccc2N)C=C(C(C)(C)C)C1=O`?
Bcl-xL primary: 5.7; Bcl-2 Bim block: -1.0; Bcl-B Bim block: -6.0; Bcl-XL Bim block: -6.0; Bim-Bcl-W: -3.0; Bfl-1 Bim block: 0.0

What do the screens show for `O=C(Nc1ccc(F)c(F)c1)C1=COCCO1`?
Bcl-xL primary: 0.5
